The text below walks through data of PubChem BioAssay (NCATS).

Molecules are shown by their SMILES. Inconclusive results are not listed. Active and inactive are the calls of the source. Calls follow the shape of the dose curve; as a rule, active = well fitted curve in the direction sought with a large enough effect in the signal ratio, with a control signal flat (not every such curve was filed as active); inconclusive = small, poorly fitted or top-dose-only effect, or effect the other way, or a change in a side signal; inactive = no such curve, though single readings can be large or run the other way; the % refers to the signal ratio.

The experiment deals with Peroxisome proliferator-activated receptor gamma (Homo sapiens) (UniProt P37231). Nature of the experiment: qHTS assay for small molecule agonists of peroxisome proliferator-activated receptor gamma signaling (AID 588536). The following applies: HEK293 PPARg-UAS-bla, beta-lactamase ratio, 16 h, percent of rosiglitazone response, DMSO as zero; series mostly up to 76.7 µM. The source says: NIH Chemical Genomics Center [NCGC] U.S. Environmental Protection Agency [EPA] National Institutes of Environmental Health Sciences [NIEHS] National Toxicology Program [NTP] NCGC Assay Overview The Peroxisome proliferator-activated receptors (PPARs) are lipid-activated transcription factors of the nuclear receptor superfamily with three distinct subtypes namely PPAR alpha, PPAR delta (also called PPAR beta) and PPAR gamma. All these subtypes heterodimerizes with Retinoid X receptor (RXR) and these heterodimers regulate transcription of various genes. PPAR-gamma (glitazone receptor) agonists have been used in the treatment of type 2 diabetes and dyslipidaemia. It is involved in the regulation of glucose and lipid metabolism. PPAR-gamma activates certain genes like Paraoxonase 1 which is responsible for hydrolyzing organophosphates. PPAR-gamma agonists may also be therapeutically important in the treatment of coronary artery disease, obesity and cancer and atherosclerosis.
Sequence of Peroxisome proliferator-activated receptor gamma (Homo sapiens) (P37231 whole entry, looked up): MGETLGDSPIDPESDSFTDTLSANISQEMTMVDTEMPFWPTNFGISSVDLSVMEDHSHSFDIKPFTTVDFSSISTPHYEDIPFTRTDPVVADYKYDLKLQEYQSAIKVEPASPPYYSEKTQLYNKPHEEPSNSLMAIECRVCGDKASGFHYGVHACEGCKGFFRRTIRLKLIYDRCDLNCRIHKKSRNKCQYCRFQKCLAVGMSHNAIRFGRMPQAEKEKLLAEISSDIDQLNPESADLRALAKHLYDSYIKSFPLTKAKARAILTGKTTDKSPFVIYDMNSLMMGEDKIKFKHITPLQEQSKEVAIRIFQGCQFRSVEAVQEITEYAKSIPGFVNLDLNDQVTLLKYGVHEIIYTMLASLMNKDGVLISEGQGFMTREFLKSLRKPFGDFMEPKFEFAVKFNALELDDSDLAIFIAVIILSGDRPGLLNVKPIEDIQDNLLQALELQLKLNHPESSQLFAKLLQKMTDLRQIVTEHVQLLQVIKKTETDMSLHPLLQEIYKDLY
NCGC Assay Protocol Summary Using a beta-lactamase reporter-gene under control of Peroxisome Proliferator-Activated-gamma (PPAR-gamma) response element, a cell-based assay [GeneBLAzer PPAR-gamma-UAS-bla assay developed by Invitrogen] was used to measure PPAR-gamma ligands signaling. GeneBLAzer PPAR-gamma-UAS-bla-HEK293 cells were used with assay medium containing 1% charcoal/dextran treated FBS. The assay was performed in clear bottom black Greiner 1536-well plates. Rosiglitazone was used in the screen as the positive control. Library compounds were measured for their ability to stimulate the reporter gene activity. Compounds were screened in a titration series in 1536-well format. The fluorescence intensity (405 nm excitation, 460/530 nm emission) was measured using an EnVision plate reader. Data was normalized relative to Rosiglitazone control (2 uM, 100%), and DMSO only wells (basal, 0%). Concentration-response titration points for each compound were fitted to the Hill equation yielding concentrations of half-maximal stimulation (EC50) and maximal response (efficacy) values. qHTS protocol for PPAR-gamma beta-lactamase assay in agonist mode [Step] [Parameter] [Value] [Description] 1. Reagent; 6 uL; 3000 cells/well 2. Incubation; 37 C for 6 - 6.5 hrs 3. Compounds; 23 nL; 0.59 nM to 92 uM 4. Controls (Rosiglitazone); 23 nL, - One column with dose response, start 19 uM, 1:3 dilutions in duplicates - Final concentrations of 2 uM and 0.5 uM in two columns 5. Incubation; 37 C for 16 hrs 6. Detection reagent; 1 uL of CCF4-dye 7. Incubation; RT for 2 hrs 8. Detection; Fluorescence; Envision plate reader
Background: qHTS replaces the single test concentration by a dilution series.
With `C[C@]12CCC(=O)C=C1CC[C@@H]1[C@@H]2[C@@H](O)C[C@]2(C=O)[C@@H](C(=O)CO)CC[C@@H]12`, the outcome was inactive.
With `CCCC[O][Al]([O]CCCC)[O]CCCC` the entry was “inactive”.
As to `CC(C)c1cccc(C(C)C)c1`, the result was inactive.
Take `COC(=O)c1cccc(C(=O)OC)c1`: the outcome was inactive.
With `CC(C)(C)c1n[nH]c(=O)n(N)c1=O` the entry was “inactive”.
For `c1ccc2c(c1)Cc1ccccc1-2`, the outcome was inactive.
Consider `CCC(=O)OCCc1ccccc1`, for which the outcome was inactive.
In the case of `CO[Si](OC)(OC)c1ccccc1` it was “inactive”; in that of `CC/C=C/CCCCCCCCCCOC(C)=O`, “inactive”.
With `C[Si](Cl)(Cl)c1ccccc1` the entry was “inactive”; with `CCCCCCCC(=O)Oc1c(Br)cc(C#N)cc1Br`, “inactive”.
With `CC(C)OB(OC(C)C)OC(C)C` the entry was “inactive”; with `CCCCCCCCCCCCCCCO`, “inactive”; with `CC(C)(N=C=O)c1cccc(C(C)(C)N=C=O)c1`, “inactive”.
As for `CCCCCCCC/C=C\CCCCCCCC(=O)OC`, the outcome was inactive.
As to `OCCOCCOCCOCCOCCO`, the outcome was inactive.
With `CCCOC(=O)NCCCN(C)C`, the result was inactive.
Consider `Cn1c(=O)[nH]c(=O)n(C2CCCCC2)c1=O`, for which the result was inactive.
Turning to `CC(Cl)(Cl)C(=O)OCCOc1cc(Cl)c(Cl)cc1Cl`, the result was inactive.
With `CC(COCC(C)OC(=O)c1ccccc1)OC(=O)c1ccccc1` (stereo not given) the entry was “inactive”; with `CCN(Cc1c(F)cccc1Cl)c1c([N+](=O)[O-])cc(C(F)(F)F)cc1[N+](=O)[O-]`, “inactive”.
With `CCCCCc1ccc(N)cc1` the entry was “inactive”; with `C=CCOC(=O)CC(C)C`, “inactive”; with `C=CCOc1nc(OCC=C)nc(OCC=C)n1`, “inactive”.
In the case of `Cc1ccc(N=Nc2c(O)ccc3ccccc23)c(C)c1`, the outcome was inactive.
With `C/C=C/C/C=C\CCCCCCCCOC(C)=O` the entry was “inactive”.
In the case of `CC(C)CCCCOC(=O)c1ccccc1C(=O)OCCCCC(C)C` it was “inactive”.
With `CCC(C)OC(=O)N1CCCCC1CCO` (stereo not given) the entry was “inactive”; with `CC(C)(C)c1ccc(C(=O)O)cc1`, “inactive”; with `CCCCCCCCCCCO`, “inactive”.
Take `CCCCCCCCCCCC[N+](C)(C)[O-]`: the outcome was inactive.
With `CC(C)(C)c1cccc(C(C)(C)C)c1O` the entry was “inactive”.
`CN(C)CCOCCN(C)C`: the result was inactive.
In the case of `CCCCCCCOC(=O)c1ccccc1C(=O)OCCCCCCC` it was “inactive”; in that of `COC(=O)c1ccc(I)cc1S(=O)(=O)NC(=O)Nc1nc(C)nc(OC)n1`, “inactive”.
With `CC(C)(C)C1CCC(O)CC1` (stereo not given) the entry was “inactive”.
Regarding `C/C(=C\C(C)CC(C)CC(C)C)C1CC(=O)OC1=O` (stereo not given), the result was inactive.
With `CC(C)Cc1c(C(=O)O)c(C(F)F)nc(C(F)(F)F)c1C1=NCCS1` the entry was “inactive”; with `C=CC(=O)OCC[N+](C)(C)C`, “inactive”.
In the case of `c1ccc(B(c2ccccc2)c2ccccc2)cc1` it was “inactive”.
